TDP1 cell CPT: qHTS for Inhibitors of human tyrosyl-DNA phosphodiesterase 1 (TDP1): qHTS in cells in presence of CPT; actives 12% (n = 420,000); Potency, µM (doses to about 46.2 µM), usual class: inhibitors; chicken DT40 Tdp1-/-;hTDP1 cells + 20 nM CPT, ATP luminescence, 48 h; note: nearly all actives have a fitted effect of over 55% in size
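Chicken DT40 Tdp1-/- cells complemented with human TDP1, 400 cells/well, exposed to compounds plus 20 nM camptothecin for at least 48 h at 37 C; viability read as ATP content by CellTiter-Glo luminescence.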
TDP1 cell noCPT: qHTS for Inhibitors of human tyrosyl-DNA phosphodiesterase 1 (TDP1): qHTS in cells in absence of CPT | actives 15% (n = 420,000) | DT40 Tdp1-/- hTDP1 cells, no CPT, ATP luminescence, 48 h | Potency, µM (top dose mostly 46.2 µM), usual class: inhibitors; note: nearly all actives have a fitted effect of over 55% in size
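A cellular qHTS used chicken DT40 cells lacking endogenous Tdp1 but carrying stably transfected human TDP1. Compounds were applied without camptothecin, and cell growth kinetics were judged by ATP-dependent luminescence after ≥48 hr.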
TDP1 block: qHTS Assay for Inhibitors of Tyrosyl-DNA Phosphodiesterase (TDP1); recombinant TDP1, AlphaScreen DNA substrate cleavage; actives 0.28% (n = 350,000); Tyrosyl-DNA phosphodiesterase 1 (Homo sapiens), Q9NUW8; Potency, µM (titrated, usually from 130 µM), most hits filed as inhibitors; note: nearly all actives have a fitted effect of over 40% in size
Target sequence (Q9NUW8 whole entry, looked up): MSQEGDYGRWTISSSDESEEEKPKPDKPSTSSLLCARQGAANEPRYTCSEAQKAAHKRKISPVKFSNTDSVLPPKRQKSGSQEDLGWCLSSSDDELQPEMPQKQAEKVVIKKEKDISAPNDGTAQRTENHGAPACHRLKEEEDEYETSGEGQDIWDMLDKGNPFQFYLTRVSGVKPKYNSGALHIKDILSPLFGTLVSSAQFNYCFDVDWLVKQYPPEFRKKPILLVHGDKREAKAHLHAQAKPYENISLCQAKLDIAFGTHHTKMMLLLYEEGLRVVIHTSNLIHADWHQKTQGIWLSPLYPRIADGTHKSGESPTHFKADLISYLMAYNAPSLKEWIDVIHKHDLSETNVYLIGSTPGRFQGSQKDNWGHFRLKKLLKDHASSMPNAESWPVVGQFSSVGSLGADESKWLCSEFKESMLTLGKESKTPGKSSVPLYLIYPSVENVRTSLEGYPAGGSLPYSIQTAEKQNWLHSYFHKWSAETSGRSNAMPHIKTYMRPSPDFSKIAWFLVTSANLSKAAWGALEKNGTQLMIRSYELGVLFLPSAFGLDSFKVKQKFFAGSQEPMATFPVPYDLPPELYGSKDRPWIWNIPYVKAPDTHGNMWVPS
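Compounds were preincubated with Tdp1 (1 nM final) for 15 min at room temperature before substrate (15 nM final) started a 5 min reaction; beads (10 ug/ml final) were then added for 10 min before AlphaScreen detection.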
IL1B secr inh: qHTS for Inhibitors of Inflammasome Signaling: IL-1-beta AlphaLISA Primary Screen; THP-1 LPS/ATP IL-1B secretion, AlphaLISA, 16 h; stronger effect = lower value; AID 743279, 2014; actives 4.7% (n = 360,000); activity change, % at 57.5 µM; in the data active = activity change below about -50%; inconclusive = mostly about -30% to -49%
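THP-1 cells pretreated 1 hr with compounds (up to 57.5 uM final), then stimulated with LPS (250 ng/mL final) plus ATP (1.25 mM final); secreted IL-1B measured by AlphaLISA after 16 hr, decreased signal indicating inhibition.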
TGFb inhibitor: qHTS for Inhibitors of TGF-b; HepG2 CAGA-GFP TGF-b/SMAD3 reporter, GFP fluorescence, 18 h; TGF-beta stimulated, 500 pg/mL final; AID 588855, 2011; Potency, µM (top dose mostly 46.1 µM), usual class: inhibitors; actives 1.2% (n = 410,000); note: nearly all actives have a fitted effect of over 65% in size
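HEPG2 CAGA-GFP cells (1000/well, DMEM with 1% FBS) were pre-incubated 2 h at 37 degrees C, given compound by pin tool, then stimulated with TGF-beta at 500 pg/mL final for 18 h before per-cell GFP fluorescence imaging.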
HepG2 tox: qHTS for Inhibitors of TGF-b: Cytotox Counterscreen; HepG2 CAGA-GFP viability, ATP luminescence, 18 h; actives 0.76% (n = 410,000); Potency, µM (highest dose often 46.1 µM), most hits filed as cytotoxic
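CellTiter-Glo luminescence gave cytotoxicity after 18 hours at 37 degrees C. The cells were HepG2 CAGA-GFP in 1% FBS DMEM, stimulated with 500 pg/mL TGF-beta after compound addition. %Activity was normalised to no-cell wells (complete cell-killing) and DMSO (no toxicity), and curves were fitted and classified.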
Large screens that a line does not name were inactive. Compounds with a hit are over-represented: about 19% of the library has one in this group of screens. Unless noted, calls come from the whole dose curve; as a rule, active = well fitted curve in the direction sought with a large enough effect; inconclusive = small, poorly fitted or top-dose-only effect, or another doubt; inactive = no such curve, though single readings can be large; an effect the other way counts as inactive or inconclusive.

Cn1cc(/C=C/c2ccc3ccccc3n2)c2ccccc21	TDP1 cell CPT 11µM, TDP1 cell noCPT 10µM, TGFb inhibitor inconclusive (no result: TDP1 block, IL1B secr inh)
O=C(c1cn(-c2ccccc2)nc1-c1ccncc1)n1nnc2ccccc21	TDP1 cell CPT 16µM (no result: TDP1 block)
CCOC(=O)c1cc(-c2ccccc2)n(CC(=O)NCc2ccccc2OC)c1C	TDP1 cell CPT 16µM, TDP1 cell noCPT 16µM (no result: IL1B secr inh)
CC(C)=CCC1=C(O)[C@](O)(CC=C(C)C)C(=O)C(C(=O)CC(C)C)=C1O	none (no result: IL1B secr inh, TGFb inhibitor, HepG2 tox)
COc1ccc(C(CNC(=O)c2oc3c(Cl)cccc3c2C)N2CCCC2)cc1 (centres undefined)	TDP1 cell CPT 16µM, TDP1 cell noCPT 23µM, IL1B secr inh inconclusive (no result: TDP1 block)
COc1ccc(-c2cc3nc(-c4ccccc4)cc(N4CCN(C(=O)c5ccsc5)CC4)n3n2)cc1	TDP1 cell CPT 7.3µM, TDP1 cell noCPT 5.2µM (no result: TDP1 block)
Cc1nnc(C)n1/N=C/c1cc2ccccc2nc1Cl	TDP1 cell CPT 2.59µM, TDP1 cell noCPT 2.91µM
COc1ccc(NC(=O)CSc2ccc3nnc(-c4cccnc4)n3n2)c(OC)c1	none
c1ccc(-c2nnc(CN3CCN(c4ccccn4)CC3)o2)cc1	none (no result: IL1B secr inh)
CCOc1ccc(NC(=O)Cn2c(=O)n(CC(=O)NCCc3ccccc3)c(=O)c3sccc32)cc1	none (no result: IL1B secr inh)
Cc1cccc(NC(=O)C2CCCN(S(=O)(=O)c3cccc4cccnc34)C2)c1 (centres undefined)	TDP1 cell CPT 18µM, TDP1 cell noCPT 23µM
C=C(C)c1ccc(C(C)(C)NC(=O)N2CCN(C)CC2)cc1	TDP1 cell CPT 16µM, TDP1 cell noCPT 21µM
Cc1cccc(NC(=O)CSc2nc3ccccc3c(=O)n2C)c1	TDP1 cell CPT inconclusive, TDP1 cell noCPT inconclusive, IL1B secr inh -71
CC1=C(C)C[C@@]23CCCN2C(=O)CCC[C@H]3C1	none (no result: TDP1 cell CPT, TDP1 cell noCPT, IL1B secr inh, TGFb inhibitor, HepG2 tox)
Cc1ccc(S(=O)(=O)N(CCC(=O)NCc2ccccc2F)c2ccccc2)cc1	TDP1 cell CPT inconclusive, TDP1 cell noCPT inconclusive
COc1cccc(NC(=O)CN(C)C(=O)c2ccc(COc3ccccc3)cc2)c1	TDP1 cell CPT inconclusive, TDP1 cell noCPT 16.4µM
COc1cc(-c2nn3c(Cc4ccccc4)nnc3s2)cc(OC)c1OC	TDP1 cell CPT 35µM, TDP1 cell noCPT inconclusive
Cc1ccc(NC(=O)CNCc2ccccc2Cl)cc1S(=O)(=O)N(C)C	TGFb inhibitor inconclusive (no result: TDP1 block)
Cc1nc(C)c(-c2ccc(SCC(=O)Nc3cccc(Cl)c3)nn2)s1	TDP1 cell CPT 26µM, TDP1 cell noCPT inconclusive, TGFb inhibitor inconclusive
COc1cc(C2=N/C(=C\c3ccccc3)C(=O)O2)cc(OC)c1OC	none (no result: IL1B secr inh, TGFb inhibitor, HepG2 tox)
Cc1ccc(C)c(N(C(=O)Cc2cccs2)C(C(=O)NC2CCCC2)c2ccc(C)o2)c1 (centres undefined)	TDP1 cell CPT 23µM, TDP1 cell noCPT 13µM
CCCC[C@H](NC(C)=O)C(=O)N[C@@H](CCC(=O)O)C(=O)N[C@@H](Cc1cnc[nH]1)C(=O)N[C@H](Cc1ccccc1)C(=O)N[C@@H](CCCN=C(N)N)C(=O)N[C@H](Cc1c[nH]c2ccccc12)C(=O)NCC(N)=O	none (no result: TDP1 cell CPT, TDP1 cell noCPT, IL1B secr inh, TGFb inhibitor, HepG2 tox)
Cc1ccc(NC(=O)Cc2c(Cl)cccc2Cl)cc1S(=O)(=O)N(C)C	TDP1 cell CPT inconclusive, TDP1 cell noCPT 16µM

Screens (PubChem)
